Measurements as given in PubChem BioAssay AID1159580 (chemical genetic matrix, 2015).
Out of some 5,500 compounds screened, about 2,000 (36%) were called active. Roughly 18% stayed inconclusive and do not appear here. Cut-off read from the data, not from the text of the source: active = normalized growth mostly below about 0.91 (no sharp cut-off); inconclusive = no clear call, values can overlap the other calls; inactive = mostly above about 0.92. The list shows a part of the results.

Experiment: chemical genetic growth profiling, strain panel (AID 1159580);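 note: tested at 20 µM; growth read once vehicle control cultures reached saturation at 30 °C; 1 = growth at the plate median or of vehicle wells; lower values mean less growth of the strain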
Conditions: growth OD
[1] = S. cerevisiae deletion strains, locus YDL101C, strain DUN1, hits give low values
[2] = S. cerevisiae deletion strains, locus YHR030C, strain SLT2, hits give low values

Measured: normalized growth

O=[N+]([O-])c1ccc2oc(C(O)c3ccc(-c4ccccc4)cc3)cc2c1 (configuration not stated)
inactive: S. cerevisiae deletion strains, locus YAR019C, strain CDC15, hits give low values 0.989 | S. cerevisiae deletion strains, locus YBL105C, strain PKC1, hits give low values 0.976 | S. cerevisiae deletion strains, locus YBR135W, strain CKS1, hits give low values 0.978 | S. cerevisiae deletion strains, locus YBR136W, strain MEC1, hits give low values 0.975 | S. cerevisiae deletion strains, locus YBR160W, strain CDC28, hits give low values 0.985 | S. cerevisiae deletion strains, locus YDL017W, strain CDC7, hits give low values 0.979 | S. cerevisiae deletion strains, locus YDL028C, strain MPS1, hits give low values 0.987 | [1] 0.975 | S. cerevisiae deletion strains, locus YDL108W, strain KIN28, hits give low values 0.969 | S. cerevisiae deletion strains, locus YDL132W, strain cdc53, hits give low values 0.996 | S. cerevisiae deletion strains, locus YDL214C, strain PRR2, hits give low values 0.84 | S. cerevisiae deletion strains, locus YDR052C, strain DBF4, hits give low values 0.982 | S. cerevisiae deletion strains, locus YDR054C, strain cdc34, hits give low values 0.995 | S. cerevisiae deletion strains, locus YDR226W, strain ADK1, hits give low values 0.999 | S. cerevisiae deletion strains, locus YDR477W, strain SNF1, hits give low values 0.849 | S. cerevisiae deletion strains, locus YER123W, strain YCK3, hits give low values 0.805 | S. cerevisiae deletion strains, locus YER133W, strain GLC7, hits give low values 0.863 | S. cerevisiae deletion strains, locus YFL009W, strain cdc4, hits give low values 1 | S. cerevisiae deletion strains, locus YFL029C, strain CAK1, hits give low values 0.976 | S. cerevisiae deletion strains, locus YFR003C, strain YPI1, hits give low values 0.984 | S. cerevisiae deletion strains, locus YFR019W, strain FAB1, hits give low values 0.904 | S. cerevisiae deletion strains, locus YFR028C, strain CDC14, hits give low values 0.997 | S. cerevisiae deletion strains, locus YGR040W, strain KSS1, hits give low values 0.859 | S. cerevisiae deletion strains, locus YGR052W, strain FMP48, hits give low values 0.926 | S. cerevisiae deletion strains, locus YGR092W, strain DBF2, hits give low values 0.802 | S. cerevisiae deletion strains, locus YHR079C, strain IRE1, hits give low values 0.896 | S. cerevisiae deletion strains, locus YHR082C, strain KSP1, hits give low values 0.86 | S. cerevisiae deletion strains, locus YHR205W, strain SCH9, hits give low values 0.967 | S. cerevisiae deletion strains, locus YIL147C, strain SLN1, hits give low values 0.968 | S. cerevisiae deletion strains, locus YJL095W, strain BCK1, hits give low values 0.905 | S. cerevisiae deletion strains, locus YJL128C, strain PBS2, hits give low values 1.05 | S. cerevisiae deletion strains, locus YJL157C, strain FAR1, hits give low values 0.822 | S. cerevisiae deletion strains, locus YJR016C, strain ILV3, hits give low values 0.977 | S. cerevisiae deletion strains, locus YJR066W, strain TOR1 (second series), hits give low values 0.751 | S. cerevisiae deletion strains, locus YJR066W, strain TOR1, hits give low values 0.829 | S. cerevisiae deletion strains, locus YKL048C, strain ELM1, hits give low values 0.979 | S. cerevisiae deletion strains, locus YKL067W, strain YNK1, hits give low values 0.872 | S. cerevisiae deletion strains, locus YKL101W, strain HSL1, hits give low values 0.982 | S. cerevisiae deletion strains, locus YKL193C, strain SDS22, hits give low values 0.98 | S. cerevisiae deletion strains, locus YKL203C, strain TOR2, hits give low values 0.924 | S. cerevisiae deletion strains, locus YLR113W, strain HOG1, hits give low values 0.882 | S. cerevisiae deletion strains, locus YLR133W, strain CKI1, hits give low values 0.877 | S. cerevisiae deletion strains, locus YLR403W, strain SFP1, hits give low values 0.902 | S. cerevisiae deletion strains, locus YML070W, strain DAK1, hits give low values 0.835 | S. cerevisiae deletion strains, locus YMR001C, strain CDC5, hits give low values 0.982 | S. cerevisiae deletion strains, locus YMR205C, strain PFK2 (second series), hits give low values 0.882 | S. cerevisiae deletion strains, locus YMR277W, strain FCP1, hits give low values 0.994 | S. cerevisiae deletion strains, locus YNL006W, strain LST8, hits give low values 0.987 | S. cerevisiae deletion strains, locus YNL020C, strain ARK1, hits give low values 0.854 | S. cerevisiae deletion strains, locus YNL161W, strain CBK1, hits give low values 0.984 | S. cerevisiae deletion strains, locus YNL183C, strain NPR1, hits give low values 0.919 | S. cerevisiae deletion strains, locus YNL207W, strain RIO2, hits give low values 0.979 | S. cerevisiae deletion strains, locus YNL222W, strain SSU72, hits give low values 0.976 | S. cerevisiae deletion strains, locus YNL307C, strain MCK1 (second series), hits give low values 0.936 | S. cerevisiae deletion strains, locus YOL078W, strain AVO1, hits give low values 0.993 | S. cerevisiae deletion strains, locus YOL136C, strain PFK27, hits give low values 0.849 | S. cerevisiae deletion strains, locus YOR061W, strain CKA2, hits give low values 0.75 | S. cerevisiae deletion strains, locus YOR119C, strain RIO1, hits give low values 0.904 | S. cerevisiae deletion strains, locus YOR231W, strain MKK1, hits give low values 0.892 | S. cerevisiae deletion strains, locus YOR329C, strain SCD5, hits give low values 0.985 | S. cerevisiae deletion strains, locus YPL031C, strain PHO85, hits give low values 0.848 | S. cerevisiae deletion strains, locus YPL153C, strain RAD53, hits give low values 0.821 | S. cerevisiae deletion strains, locus YPL204W, strain HRR25, hits give low values 0.88 | S. cerevisiae deletion strains, locus YPL209C, strain IPL1, hits give low values 0.977 | S. cerevisiae deletion strains, locus YPL256C, strain CLN2, hits give low values 0.96 | S. cerevisiae deletion strains, locus YPR025C, strain CCL1, hits give low values 0.985 | S. cerevisiae deletion strains, locus YPR106W, strain ISR1, hits give low values 1 | S. cerevisiae deletion strains, locus YPR111W, strain DBF20, hits give low values 1.03 | S. cerevisiae deletion strains, strain NNK1, hits give low values 0.997 | S. cerevisiae deletion strains, strain TSCII, hits give low values 0.987
active: [2] 0.786

O=C(c1ccc(-c2ccccc2)cc1)c1cc2cc([N+](=O)[O-])ccc2o1
inactive: S. cerevisiae deletion strains, locus YAL013W, strain DEP1, hits give low values 1 | S. cerevisiae deletion strains, locus YBR229C, strain ROT2, hits give low values 0.993 | [1] 1.02 | S. cerevisiae deletion strains, locus YDR150W, strain NUM1, hits give low values 0.99 | S. cerevisiae deletion strains, locus YEL061C, strain CIN8, hits give low values 1.01 | S. cerevisiae deletion strains, locus YGR078C, strain PAC10, hits give low values 1.01 | [2] 1.01 | S. cerevisiae deletion strains, locus YHR087W, strain rtc3, hits give low values 1.01 | S. cerevisiae deletion strains, locus YJR043C, strain POL32, hits give low values 0.997 | S. cerevisiae deletion strains, locus YJR075W, strain HOC1, hits give low values 1.03 | S. cerevisiae deletion strains, locus YKL190W, strain CNB1, hits give low values 0.993 | S. cerevisiae deletion strains, locus YLR039C, strain RIC1, hits give low values 0.986 | S. cerevisiae deletion strains, locus YLR058C, strain SHM2 (second series), hits give low values 0.993 | S. cerevisiae deletion strains, locus YLR085C, strain ARP6, hits give low values 1 | S. cerevisiae deletion strains, locus YLR262C, strain YPT6, hits give low values 0.981 | S. cerevisiae deletion strains, locus YML094W, strain GIM5, hits give low values 1.07 | S. cerevisiae deletion strains, locus YMR219W, strain ESC1, hits give low values 1 | S. cerevisiae deletion strains, locus YMR263W, strain SAP30, hits give low values 1.04 | S. cerevisiae deletion strains, locus YNL153C, strain GIM3, hits give low values 1.01 | S. cerevisiae deletion strains, locus YNL298W, strain CLA4 (second series), hits give low values 0.996 | S. cerevisiae deletion strains, locus YNL322C, strain KRE1, hits give low values 1.01 | S. cerevisiae deletion strains, locus YNR030W, strain Alg12, hits give low values 1 | S. cerevisiae deletion strains, locus YPL055C, strain LGE1, hits give low values 1.01 | S. cerevisiae deletion strains, locus YPL241C, strain CIN2, hits give low values 1.07 | S. cerevisiae deletion strains, locus YPR135W, strain CTF4, hits give low values 1.12 | S. cerevisiae strains, strain wild type, hits give low values 0.987
